Measurements as given in PubChem BioAssay.
Active and inactive are the calls of the source.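 The calls were made as follows: active = inhibition at or above 50% at 10 µM; inactive = inhibition below 50%.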

Experiment: inhibitors of Sendai virus-induced IRF3 signaling, primary screen, TLR/RLR signaling modifier project, cell-based, Sendai virus stimulus, luciferase, 10K MLSCN set (AID 602276);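 also: firefly luciferase from ISG56 promoter only with Renilla not read in this screen; 0% = Sendai virus plus DMSO and 100% = medium plus DMSO without virus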
Details: HEK293 RL24 IRF3 luciferase reporter, at 10 µM, active compounds read high

inhibition, inactive:
Cn1c(COc2ccccc2)nnc1SCC(=O)Nc1ccc(N2CCOCC2)c(Cl)c1 13.5%
O=C(CSc1nnc(Cc2ccccc2)n1C1CCCCC1)N1CCOCC1 -13%
C1=CC2CC1CC2CN1CCN(c2ccccc2)CC1 (centres undefined) 2.18%
COc1ccc(-c2nnc(SCC#N)o2)cc1 -8.24%
CC(=O)Nc1ccc(N2CCN(Cc3ccccc3F)CC2)cc1 8.54%
O=C1C2C3C=CC(C3)C2C(=O)N1CNc1ccc(O)cc1 (centres undefined) 4.46%
COc1cc2c(cc1OC)-c1cc(OCc3cccnc3)nc(=O)n1CC2 31.6%
Cc1cc2ncn(C(=O)N3CCOCC3)c2cc1C 4.38%
COc1ccccc1N1CCN(C(=O)CCNS(=O)(=O)c2ccc3c(c2)CCC(=O)N3)CC1 5.92%
CCOC(=O)c1cc(C)n(CCCN2CCOCC2)c1C 0.506%
CCCc1cc(=O)n2[nH]c(-c3ccc(Br)cc3)cc2n1 -22.4%
CCCC1C(C#N)=C(N)Oc2n[nH]c(C(C)(C)C)c21 (centres undefined) 13.9%
CCOC(=O)CSc1nnc(-c2cccnc2)n1Cc1ccccc1 -4.13%
CCOc1ccccc1C(=O)NCCC(=O)O -1.19%
CC(C(=O)Nc1ccccc1-c1ccccc1)N1CCN(C(=O)c2ccco2)CC1 (centres undefined) 19.8%
CC(C)(C)n1ncc2c(=O)n(CC(=O)NCc3ccco3)cnc21 -35.6%
CCn1c(=O)cc(OCC(=O)Nc2cc(C)ccn2)c2ccccc21 13.4%
COc1ccc(CN2CC(C(=O)NCCCOC(C)C)CC2=O)cc1 (centres undefined) -10%
CCOC(=O)C1=C(CC)Nc2ccccc2N=C1NC(=O)Cn1cnc2ccccc2c1=O 10.4%
Cc1ccc(-n2ncc3c(=O)n(CC(=O)NC4CCCCC4)cnc32)cc1C 13.5%
N#Cc1c(/N=C/c2ccco2)sc2c1CCC2 -16.4%
O=C(C1CCN(S(=O)(=O)Cc2ccccc2)CC1)N1CCN(c2ncccn2)CC1 -3.88%
COc1cccc(-c2nc(-c3ccc(NC(=O)Cc4ccccc4OC)cc3)no2)c1 13%
O=C(COc1ccc(Cl)cc1)Nc1nc(-c2cccs2)cs1 1.13%
COCCNC(=O)CN(C)S(=O)(=O)c1ccc2c(c1)OCCO2 11.9%
O=C(Cn1c(=O)n(Cc2ccc3c(c2)OCO3)c(=O)c2ccccc21)N1CCCc2ccccc21 21.3%
NC(=O)CSc1nnc(-c2ccc(O)cc2)n1Cc1ccco1 11.3%
COC(=O)Cc1[nH]nc2c1C(C1C=CCCC1)C(C#N)=C(N)O2 (centres undefined) 18.7%
N#Cc1c(-c2ccccc2)nc(SCc2nc(N)nc(N3CCCCC3)n2)[nH]c1=O 14.8%
CCn1c(SCC(=O)NCc2ccco2)nc2c(c1=O)SC(C)C2 (centres undefined) 4.07%
CCn1c(C)nc2cc(C(=O)OC(C(F)(F)C(F)F)C(F)(F)C(F)F)ccc21 7.52%
O=C(CCN1CCN(CCO)CC1)Nc1ccc(OCc2ccccc2)cc1 -11.3%
COc1ccc2c(c1)CCc1c(C(=O)N3CC4(C)CC3CC(C)(C)C4)noc1-2 (centres undefined) 1.5%
Cc1cc(NC(=O)CCC(=O)N(CC2CCCO2)C(C(=O)NC2CCCC2)c2ccccc2C)no1 (centres undefined) 20.9%
COc1ccc2c(c1)CCc1c(C(=O)NCc3cccnc3)noc1-2 -37.2%
O=C(Nc1c(-c2ccccc2)nc2ccccn12)c1ccco1 -7.17%
O=C(CCCC(=O)N(CC(=O)NC1CCCCC1)Cc1ccc2c(c1)OCO2)Nc1ccccn1 15.4%
CCOC(=O)N1CCN(C(=O)C2c3cc(OC)c(OC)cc3C(=O)N3CCc4ccccc4C23)CC1 (centres undefined) 14.7%
COC(=O)Cc1csc(N)n1 12.4%
